# Assay results from PMC7862700, “An all-to-all approach to the identification of sequence-specific readers for epigenetic DNA modifications on cytosine”.
# What was measured:
# Assay in all cases: DAPPL (digital affinity profiling via proximity ligation, sequencing); 10 mM Tris-HCl pH 7.5, 50 mM NaCl, 1 mM DTT, 4% glycerol, room temperature, 30 min; GST-TFs on glutathione beads, 16-mer random dsDNA library, 0.1% formaldehyde crosslink after washing; high values mean tight binding
# FLI1 = target: T1, FLI1 (Homo sapiens, UniProt Q01543 1-452); conditions: protein: recombinant; tags: N-terminal GST; dsDNA, one strand shown
# T1 sequence: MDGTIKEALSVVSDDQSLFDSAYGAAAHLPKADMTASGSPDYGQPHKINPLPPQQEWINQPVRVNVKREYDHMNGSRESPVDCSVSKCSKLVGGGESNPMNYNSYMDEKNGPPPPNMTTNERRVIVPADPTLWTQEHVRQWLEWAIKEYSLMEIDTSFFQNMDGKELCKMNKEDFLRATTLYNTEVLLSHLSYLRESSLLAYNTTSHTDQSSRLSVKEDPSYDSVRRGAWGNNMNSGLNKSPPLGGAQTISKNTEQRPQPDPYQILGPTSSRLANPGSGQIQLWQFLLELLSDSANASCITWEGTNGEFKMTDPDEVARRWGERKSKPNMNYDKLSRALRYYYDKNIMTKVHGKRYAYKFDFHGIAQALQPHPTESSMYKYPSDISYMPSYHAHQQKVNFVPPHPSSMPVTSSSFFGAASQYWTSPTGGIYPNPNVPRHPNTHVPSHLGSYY
# Summary of the method: (§1)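 GST fusions of human transcription factors were expressed in yeast and captured with glutathione beads. Once given DNA barcodes and pooled alongside a tag-only sample, they were incubated for 30 min at room temperature with 200 nmole of a random double-stranded 16-mer DNA library in Tris/NaCl/DTT/glycerol buffer, then washed, crosslinked (0.1% formaldehyde), proximity-ligated, PCR-amplified and sequenced on an Illumina NextSeq500. The binding signal of each hexamer is its read frequency for a factor divided by its frequency for the tag-only sample.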
# ELK1 = target: T2, ELK1 (Homo sapiens, UniProt P19419 1-428); conditions: protein: recombinant; tags: N-terminal GST; dsDNA, one strand shown
# T2 sequence: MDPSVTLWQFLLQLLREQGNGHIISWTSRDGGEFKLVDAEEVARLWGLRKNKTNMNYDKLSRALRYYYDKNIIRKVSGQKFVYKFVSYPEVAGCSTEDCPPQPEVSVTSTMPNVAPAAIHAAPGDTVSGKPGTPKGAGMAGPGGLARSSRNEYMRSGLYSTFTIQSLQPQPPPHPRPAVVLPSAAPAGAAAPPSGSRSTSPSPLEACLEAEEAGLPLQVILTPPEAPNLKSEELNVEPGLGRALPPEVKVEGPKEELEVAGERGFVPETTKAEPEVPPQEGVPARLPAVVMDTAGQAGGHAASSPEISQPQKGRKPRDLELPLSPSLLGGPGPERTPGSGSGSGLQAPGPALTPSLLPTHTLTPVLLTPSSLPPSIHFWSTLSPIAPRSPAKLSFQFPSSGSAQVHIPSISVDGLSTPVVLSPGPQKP
# Summary of the method: as §1
# GABPA = target: T3, GABPA (Homo sapiens, UniProt Q06546 1-454); conditions: protein: recombinant; tags: N-terminal GST; dsDNA, one strand shown
# T3 sequence: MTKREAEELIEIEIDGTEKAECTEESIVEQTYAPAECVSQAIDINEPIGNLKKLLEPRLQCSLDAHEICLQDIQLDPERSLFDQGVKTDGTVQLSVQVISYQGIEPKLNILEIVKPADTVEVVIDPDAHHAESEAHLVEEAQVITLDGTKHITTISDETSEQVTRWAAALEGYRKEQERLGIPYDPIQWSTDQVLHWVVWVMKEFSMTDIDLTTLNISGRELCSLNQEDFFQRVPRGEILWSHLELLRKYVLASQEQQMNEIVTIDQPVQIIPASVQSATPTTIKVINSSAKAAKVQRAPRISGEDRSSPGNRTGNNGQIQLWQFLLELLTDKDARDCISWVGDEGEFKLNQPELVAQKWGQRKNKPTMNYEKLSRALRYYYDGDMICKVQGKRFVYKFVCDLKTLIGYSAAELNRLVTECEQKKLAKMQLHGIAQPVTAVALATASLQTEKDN
# Summary of the method: as §1
# ERG = target: T4, ERG (Homo sapiens, UniProt P11308 1-479); conditions: protein: recombinant; tags: N-terminal GST; dsDNA, one strand shown
# T4 sequence: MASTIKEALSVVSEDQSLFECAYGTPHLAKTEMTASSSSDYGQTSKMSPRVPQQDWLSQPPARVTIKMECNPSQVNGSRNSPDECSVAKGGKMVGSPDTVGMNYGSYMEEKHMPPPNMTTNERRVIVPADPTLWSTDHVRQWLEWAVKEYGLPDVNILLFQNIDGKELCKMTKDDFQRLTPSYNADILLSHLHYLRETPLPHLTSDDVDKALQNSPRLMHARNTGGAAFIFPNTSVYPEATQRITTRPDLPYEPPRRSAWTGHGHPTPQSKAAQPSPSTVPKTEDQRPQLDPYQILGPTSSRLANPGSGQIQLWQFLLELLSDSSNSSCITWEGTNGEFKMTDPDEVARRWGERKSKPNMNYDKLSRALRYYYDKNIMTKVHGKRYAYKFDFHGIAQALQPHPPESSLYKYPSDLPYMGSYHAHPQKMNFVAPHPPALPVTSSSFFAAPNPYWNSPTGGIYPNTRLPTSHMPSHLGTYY
# Summary of the method: as §1
# ELF1 = ELF1 (Homo sapiens, UniProt P32519 1-619); conditions: protein: recombinant; tags: N-terminal GST; dsDNA, one strand shown
# Summary of the method: as §1
# EHF = target: T5, EHF (Homo sapiens, UniProt Q9NZC4 1-300); conditions: protein: recombinant; tags: N-terminal GST; dsDNA, one strand shown
# T5 sequence: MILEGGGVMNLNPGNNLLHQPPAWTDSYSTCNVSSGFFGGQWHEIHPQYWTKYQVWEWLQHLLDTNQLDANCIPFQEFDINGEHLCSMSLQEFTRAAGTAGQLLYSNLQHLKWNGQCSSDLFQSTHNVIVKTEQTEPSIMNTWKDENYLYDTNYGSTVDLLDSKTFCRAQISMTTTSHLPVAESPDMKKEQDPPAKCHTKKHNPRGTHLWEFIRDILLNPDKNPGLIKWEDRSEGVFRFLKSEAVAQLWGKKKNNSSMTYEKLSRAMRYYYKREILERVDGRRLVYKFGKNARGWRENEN
# Summary of the method: as §1
# SPI1 = SPI1 (Homo sapiens, UniProt P17947 1-270); conditions: protein: recombinant; tags: N-terminal GST; dsDNA, one strand shown
# Summary of the method: as §1
# SPIB = SPIB (Homo sapiens, UniProt Q01892 1-262); conditions: protein: recombinant; tags: N-terminal GST; dsDNA, one strand shown
# Summary of the method: as §1
# ELK3 = target: T6, ELK3 (Homo sapiens, UniProt P41970 1-407); conditions: protein: recombinant; tags: N-terminal GST; dsDNA, one strand shown
# T6 sequence: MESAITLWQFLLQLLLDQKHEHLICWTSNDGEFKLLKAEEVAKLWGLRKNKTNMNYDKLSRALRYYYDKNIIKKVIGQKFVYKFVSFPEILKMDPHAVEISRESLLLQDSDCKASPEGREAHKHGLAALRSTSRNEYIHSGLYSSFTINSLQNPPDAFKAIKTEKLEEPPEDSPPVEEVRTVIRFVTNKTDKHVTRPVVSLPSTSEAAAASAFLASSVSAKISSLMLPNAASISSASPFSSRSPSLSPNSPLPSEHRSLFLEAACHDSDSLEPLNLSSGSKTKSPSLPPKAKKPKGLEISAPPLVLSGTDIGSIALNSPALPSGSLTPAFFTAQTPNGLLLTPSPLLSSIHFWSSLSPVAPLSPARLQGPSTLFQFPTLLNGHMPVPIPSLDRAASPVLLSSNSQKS
# Summary of the method: as §1
# FEV = target: T7, FEV (Homo sapiens, UniProt Q99581 1-238); conditions: protein: recombinant; tags: N-terminal GST; dsDNA, one strand shown
# T7 sequence: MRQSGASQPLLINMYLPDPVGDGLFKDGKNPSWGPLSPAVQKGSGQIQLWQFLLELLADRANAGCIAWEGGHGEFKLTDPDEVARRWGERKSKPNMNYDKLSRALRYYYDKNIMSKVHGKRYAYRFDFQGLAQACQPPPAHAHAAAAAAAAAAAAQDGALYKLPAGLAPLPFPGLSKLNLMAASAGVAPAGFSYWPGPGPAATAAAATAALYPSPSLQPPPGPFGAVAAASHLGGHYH
# Summary of the method: as §1
# ETV5 = ETV5 (Homo sapiens, UniProt P41161 1-510); conditions: protein: recombinant; tags: N-terminal GST; dsDNA, one strand shown
# Summary of the method: as §1
# HSF1 = HSF1 (Homo sapiens, UniProt Q00613 1-529); conditions: protein: recombinant; tags: N-terminal GST; chain copies: 3; dsDNA, one strand shown
# Summary of the method: as §1
# SPIC = target: T8, SPIC (Homo sapiens, UniProt Q8N5J4 1-248); conditions: protein: recombinant; tags: N-terminal GST; dsDNA, one strand shown
# T8 sequence: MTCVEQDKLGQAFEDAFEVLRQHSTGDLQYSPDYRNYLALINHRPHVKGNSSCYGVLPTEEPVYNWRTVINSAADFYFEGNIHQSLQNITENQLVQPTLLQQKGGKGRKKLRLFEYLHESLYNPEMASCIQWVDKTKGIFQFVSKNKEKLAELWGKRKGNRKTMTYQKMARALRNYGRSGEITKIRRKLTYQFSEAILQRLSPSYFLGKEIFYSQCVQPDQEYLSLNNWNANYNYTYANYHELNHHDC
# Summary of the method: as §1
# ELF4 = ELF4 (Homo sapiens, UniProt Q99607 1-663); conditions: protein: recombinant; tags: N-terminal GST; dsDNA, one strand shown
# Summary of the method: as §1
# ELK4 = target: T9, ELK4 (Homo sapiens, UniProt P28324-2 1-405); conditions: protein: recombinant; tags: N-terminal GST; dsDNA, one strand shown
# T9 sequence: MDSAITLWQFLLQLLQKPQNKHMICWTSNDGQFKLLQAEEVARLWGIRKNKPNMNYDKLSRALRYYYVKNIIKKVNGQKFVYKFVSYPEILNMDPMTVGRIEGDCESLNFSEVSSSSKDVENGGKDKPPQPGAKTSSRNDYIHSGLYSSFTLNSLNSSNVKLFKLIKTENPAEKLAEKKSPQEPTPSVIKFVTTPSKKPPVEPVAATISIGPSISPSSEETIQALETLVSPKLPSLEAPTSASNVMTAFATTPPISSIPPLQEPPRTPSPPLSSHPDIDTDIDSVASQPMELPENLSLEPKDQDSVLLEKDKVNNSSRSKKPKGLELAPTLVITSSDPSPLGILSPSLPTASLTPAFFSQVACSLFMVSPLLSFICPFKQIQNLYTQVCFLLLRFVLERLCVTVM
# Summary of the method: as §1
# ETV2 = target: T10, ETV2 (Homo sapiens, UniProt O00321 1-342); conditions: protein: recombinant; tags: N-terminal GST; dsDNA, one strand shown
# T10 sequence: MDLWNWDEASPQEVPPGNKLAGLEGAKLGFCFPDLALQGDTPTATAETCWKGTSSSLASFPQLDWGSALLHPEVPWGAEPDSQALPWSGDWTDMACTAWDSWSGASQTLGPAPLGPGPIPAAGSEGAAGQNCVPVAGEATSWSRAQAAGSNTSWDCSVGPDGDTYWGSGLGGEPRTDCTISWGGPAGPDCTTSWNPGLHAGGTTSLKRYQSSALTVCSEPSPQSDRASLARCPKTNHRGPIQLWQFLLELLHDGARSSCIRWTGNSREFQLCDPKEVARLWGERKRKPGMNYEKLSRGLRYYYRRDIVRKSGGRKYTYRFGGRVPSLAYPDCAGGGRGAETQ
# Summary of the method: as §1
# ELF3 = target: T11, ELF3 (Homo sapiens, UniProt P78545 1-371); conditions: protein: recombinant; tags: N-terminal GST; dsDNA, one strand shown
# T11 sequence: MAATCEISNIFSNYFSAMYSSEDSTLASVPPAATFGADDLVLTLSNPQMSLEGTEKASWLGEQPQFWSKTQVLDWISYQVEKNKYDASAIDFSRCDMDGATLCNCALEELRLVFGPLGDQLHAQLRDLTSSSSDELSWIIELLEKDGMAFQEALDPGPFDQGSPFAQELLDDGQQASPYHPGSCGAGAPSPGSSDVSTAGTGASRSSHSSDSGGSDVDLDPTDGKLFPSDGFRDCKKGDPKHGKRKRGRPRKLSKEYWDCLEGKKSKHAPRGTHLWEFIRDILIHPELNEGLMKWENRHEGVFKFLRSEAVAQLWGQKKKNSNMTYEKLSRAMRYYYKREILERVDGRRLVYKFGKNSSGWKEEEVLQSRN
# Summary of the method: as §1
# ETV1 = ETV1 (Homo sapiens, UniProt P50549 1-477); conditions: protein: recombinant; tags: N-terminal GST; dsDNA, one strand shown
# Summary of the method: as §1
# Sequence of ETV5 (P41161 whole entry): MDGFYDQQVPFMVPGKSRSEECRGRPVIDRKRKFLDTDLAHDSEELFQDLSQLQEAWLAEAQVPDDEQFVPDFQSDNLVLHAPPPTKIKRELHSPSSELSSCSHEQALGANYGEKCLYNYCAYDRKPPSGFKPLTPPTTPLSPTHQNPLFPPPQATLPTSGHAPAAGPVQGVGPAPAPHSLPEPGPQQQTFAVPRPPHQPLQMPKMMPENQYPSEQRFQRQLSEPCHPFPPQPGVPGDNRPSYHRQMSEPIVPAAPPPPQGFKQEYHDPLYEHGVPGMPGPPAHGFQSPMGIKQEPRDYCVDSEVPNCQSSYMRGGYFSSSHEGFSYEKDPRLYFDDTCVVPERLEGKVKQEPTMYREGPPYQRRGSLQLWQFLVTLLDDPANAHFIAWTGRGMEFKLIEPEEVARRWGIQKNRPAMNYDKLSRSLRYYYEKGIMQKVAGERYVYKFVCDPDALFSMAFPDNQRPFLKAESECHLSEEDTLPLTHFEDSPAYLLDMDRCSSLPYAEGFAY
# Sequence of HSF1 (Q00613 whole entry): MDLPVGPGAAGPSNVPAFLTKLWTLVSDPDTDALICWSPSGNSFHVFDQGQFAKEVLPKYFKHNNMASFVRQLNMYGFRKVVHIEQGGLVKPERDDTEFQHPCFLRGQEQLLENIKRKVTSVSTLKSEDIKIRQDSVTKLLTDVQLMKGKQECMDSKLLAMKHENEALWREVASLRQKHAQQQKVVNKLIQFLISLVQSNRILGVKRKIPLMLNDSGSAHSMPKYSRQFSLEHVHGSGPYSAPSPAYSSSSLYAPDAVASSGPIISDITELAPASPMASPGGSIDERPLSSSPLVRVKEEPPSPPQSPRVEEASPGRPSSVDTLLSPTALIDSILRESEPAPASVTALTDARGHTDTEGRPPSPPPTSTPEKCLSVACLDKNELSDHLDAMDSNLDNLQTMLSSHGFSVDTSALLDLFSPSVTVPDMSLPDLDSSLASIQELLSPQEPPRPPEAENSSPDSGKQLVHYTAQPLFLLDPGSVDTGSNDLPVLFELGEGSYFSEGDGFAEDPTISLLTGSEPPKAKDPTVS
# Sequence of ELF1 (P32519 whole entry): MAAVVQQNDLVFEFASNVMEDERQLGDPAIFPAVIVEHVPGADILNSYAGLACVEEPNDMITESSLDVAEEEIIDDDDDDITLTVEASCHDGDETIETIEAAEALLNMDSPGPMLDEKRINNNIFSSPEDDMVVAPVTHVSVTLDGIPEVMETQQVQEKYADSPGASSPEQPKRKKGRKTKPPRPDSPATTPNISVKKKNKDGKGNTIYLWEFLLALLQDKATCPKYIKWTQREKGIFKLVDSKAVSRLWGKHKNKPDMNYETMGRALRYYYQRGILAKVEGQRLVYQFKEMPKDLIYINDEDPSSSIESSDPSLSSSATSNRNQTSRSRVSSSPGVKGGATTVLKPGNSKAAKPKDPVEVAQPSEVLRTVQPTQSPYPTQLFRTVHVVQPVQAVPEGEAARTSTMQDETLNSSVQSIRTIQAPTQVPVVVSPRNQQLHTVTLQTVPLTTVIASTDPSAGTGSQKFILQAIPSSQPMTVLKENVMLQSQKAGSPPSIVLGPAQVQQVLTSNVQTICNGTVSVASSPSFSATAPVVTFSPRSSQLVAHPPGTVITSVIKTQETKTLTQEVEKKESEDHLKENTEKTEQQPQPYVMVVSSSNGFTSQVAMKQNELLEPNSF
# Sequence of ELF4 (Q99607 whole entry): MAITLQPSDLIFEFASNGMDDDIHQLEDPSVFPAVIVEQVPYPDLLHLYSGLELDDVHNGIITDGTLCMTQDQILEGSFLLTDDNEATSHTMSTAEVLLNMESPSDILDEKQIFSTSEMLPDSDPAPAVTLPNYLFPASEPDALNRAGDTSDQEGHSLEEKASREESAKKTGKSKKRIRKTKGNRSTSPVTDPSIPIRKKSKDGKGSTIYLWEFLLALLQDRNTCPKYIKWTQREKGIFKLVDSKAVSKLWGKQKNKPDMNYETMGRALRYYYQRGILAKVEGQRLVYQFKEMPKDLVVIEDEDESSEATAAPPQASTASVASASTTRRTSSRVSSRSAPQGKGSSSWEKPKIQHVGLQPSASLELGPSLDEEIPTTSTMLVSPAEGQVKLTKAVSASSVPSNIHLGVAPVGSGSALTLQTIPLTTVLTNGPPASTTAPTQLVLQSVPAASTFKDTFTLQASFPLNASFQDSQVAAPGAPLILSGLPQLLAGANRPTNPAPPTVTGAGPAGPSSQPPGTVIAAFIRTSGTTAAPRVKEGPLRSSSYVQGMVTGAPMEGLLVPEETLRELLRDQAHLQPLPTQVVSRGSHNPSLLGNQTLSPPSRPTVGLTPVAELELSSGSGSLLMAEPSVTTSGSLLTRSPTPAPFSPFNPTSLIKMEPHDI
# Sequence of ETV1 (P50549 whole entry): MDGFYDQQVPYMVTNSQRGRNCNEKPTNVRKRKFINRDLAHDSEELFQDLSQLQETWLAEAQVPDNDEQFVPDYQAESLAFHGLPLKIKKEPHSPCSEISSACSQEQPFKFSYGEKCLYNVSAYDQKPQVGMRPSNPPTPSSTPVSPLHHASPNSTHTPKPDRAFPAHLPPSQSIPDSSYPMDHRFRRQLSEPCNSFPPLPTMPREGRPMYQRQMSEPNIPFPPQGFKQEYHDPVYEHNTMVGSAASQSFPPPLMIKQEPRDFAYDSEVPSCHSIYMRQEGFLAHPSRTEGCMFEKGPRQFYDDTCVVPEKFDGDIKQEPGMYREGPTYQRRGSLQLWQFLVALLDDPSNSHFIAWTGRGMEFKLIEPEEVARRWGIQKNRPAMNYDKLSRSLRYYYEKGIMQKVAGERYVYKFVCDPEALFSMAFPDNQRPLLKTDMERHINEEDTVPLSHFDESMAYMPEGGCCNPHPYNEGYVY
# Sequence of SPIB (Q01892 whole entry): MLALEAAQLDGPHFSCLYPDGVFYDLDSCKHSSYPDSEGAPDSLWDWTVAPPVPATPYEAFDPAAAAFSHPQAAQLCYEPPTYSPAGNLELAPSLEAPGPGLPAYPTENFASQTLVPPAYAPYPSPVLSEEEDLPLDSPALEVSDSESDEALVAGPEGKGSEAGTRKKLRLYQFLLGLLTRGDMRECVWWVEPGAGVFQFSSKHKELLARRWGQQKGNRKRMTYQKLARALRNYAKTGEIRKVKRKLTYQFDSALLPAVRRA
sequence,measurement,setting,value
CGCTCC,binding signal,FLI1,"1.37 fold enrichment (6-mer frequency, TF over GST control)"
same,binding signal,ELK1,"1.28 fold enrichment (6-mer frequency, TF over GST control)"
same,binding signal,GABPA,"1.37 fold enrichment (6-mer frequency, TF over GST control)"
same,binding signal,ERG,"1.33 fold enrichment (6-mer frequency, TF over GST control)"
same,binding signal,ELF1,"1.31 fold enrichment (6-mer frequency, TF over GST control)"
same,binding signal,EHF,"1.24 fold enrichment (6-mer frequency, TF over GST control)"
same,binding signal,SPI1,"1.29 fold enrichment (6-mer frequency, TF over GST control)"
same,binding signal,SPIB,"1.36 fold enrichment (6-mer frequency, TF over GST control)"
same,binding signal,ELK3,"1.37 fold enrichment (6-mer frequency, TF over GST control)"
same,binding signal,FEV,"1.34 fold enrichment (6-mer frequency, TF over GST control)"
same,binding signal,ETV5,"1.31 fold enrichment (6-mer frequency, TF over GST control)"
same,binding signal,HSF1,"1.09 fold enrichment (6-mer frequency, TF over GST control)"
same,binding signal,SPIC,"1.33 fold enrichment (6-mer frequency, TF over GST control)"
same,binding signal,ELF4,"1.38 fold enrichment (6-mer frequency, TF over GST control)"
same,binding signal,ELK4,"1.41 fold enrichment (6-mer frequency, TF over GST control)"
same,binding signal,ETV2,"1.36 fold enrichment (6-mer frequency, TF over GST control)"
same,binding signal,ELF3,"1.3 fold enrichment (6-mer frequency, TF over GST control)"
same,binding signal,ETV1,"1.26 fold enrichment (6-mer frequency, TF over GST control)"
